For 13 molecules, growth results are on record in PubChem BioAssay (NCI).

The panel holds about 83,000 compounds, 20% with a hit somewhere; the sample as a whole holds those more often.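 96-well plates, one dose, 48 hours. Percent growth reported; active if below 10.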 Values without a mark were called inactive. Active and inactive are the calls of the source.

Some test systems named below: RPMI-8226 leukemia; OVCAR-8 ovarian; OVCAR-5 ovarian; OVCAR-4 ovarian; SK-OV-3 ovarian; IGROV1 ovarian; OVCAR-3 ovarian; HS 578T breast; NCI/ADR-RES ovarian; T-47D breast.
Common to all, as to assay: NCI-60 one-dose screen, 48 h (100 = growth as untreated, 0 = no growth, -100 = all killed)
Common to all, as to settings: 10 µM unless noted

Turning to `CC(=O)Nc1nc2c(c(N)c1C#N)C(c1cccc(Cl)c1)C1=C(CCCC1=O)N2c1sc2c(c1C#N)CCCC2` (stereo not given), the growth in the test on RPMI-8226 leukemia was 22%; in the test with OVCAR-8 ovarian it was 37%; in the test with OVCAR-5 ovarian, 87.1%; in the test on OVCAR-4 ovarian, 57.5%; in the test on SK-OV-3 ovarian, 54.7%; in the test with IGROV1 ovarian, 59.4%. The growth in the test with OVCAR-3 ovarian was 56.1%; in the test with HS 578T breast, 73.7%; with NCI/ADR-RES ovarian it was 46.7%; with T-47D breast, 36.7%.
Turning to `COc1ccc(-n2cc(COc3ccc4c5ccnc(C)c5n(CC(C)C)c4c3)nn2)cc1`, the growth was 27.5% with RPMI-8226 leukemia; 37.6% with OVCAR-8 ovarian; 91.3% with OVCAR-5 ovarian; 65.9% in the test with OVCAR-4 ovarian; 56.7% in the test with SK-OV-3 ovarian; 79% with IGROV1 ovarian. In addition, the growth with OVCAR-3 ovarian is 66.2%; in the test on HS 578T breast, 49.7%; with NCI/ADR-RES ovarian, 53.9%; in the test with T-47D breast, 39.2%.
Take `C=C1C(=O)O[C@H]2[C@H]1CC/C(COC(=O)CCCCC(=O)OC/C1=C/CC[C@@]3(C)O[C@H]3[C@H]3OC(=O)C(=C)[C@@H]3CC1)=C\CC[C@@]1(C)O[C@@H]21`: the growth was 5.66% (active) with RPMI-8226 leukemia; 49.7% in the test on OVCAR-8 ovarian; 115% in the test with OVCAR-5 ovarian; 82.3% in the test with OVCAR-4 ovarian; 85.6% in the test on SK-OV-3 ovarian; 39.4% in the test with IGROV1 ovarian. Further, the growth was 18.6% in the test on OVCAR-3 ovarian, 82.7% with HS 578T breast, 87.5% in the test with NCI/ADR-RES ovarian and 38.6% in the test on T-47D breast.
Consider `CCOC(=O)C1=C(C)n2nc(CC#N)c(C#N)c2NC1c1ccc(Cl)cc1` (stereo not given), for which the growth in the test on RPMI-8226 leukemia is 101%; in the test with OVCAR-8 ovarian, 108%; in the test with OVCAR-5 ovarian, 103%; with OVCAR-4 ovarian, 99.3%; in the test with SK-OV-3 ovarian, 105%; with IGROV1 ovarian, 84.1%. For the same molecule, the growth in the test with OVCAR-3 ovarian was 89.3%; in the test on HS 578T breast it was 106%; with NCI/ADR-RES ovarian it was 91.9%; in the test with T-47D breast it was 110%.
As to `CN(CCC#N)C(=O)Nc1ccccc1`, the growth was 107% in the test on RPMI-8226 leukemia; 102% in the test with OVCAR-8 ovarian; 111% in the test with OVCAR-5 ovarian; 104% in the test with OVCAR-4 ovarian; 100% in the test on SK-OV-3 ovarian; 106% in the test on IGROV1 ovarian. Further, the growth with OVCAR-3 ovarian was 108%; in the test on HS 578T breast it was 105%; with NCI/ADR-RES ovarian it was 102%; in the test on T-47D breast, 97.2%.
Turning to `Cc1cnc(SCc2ccc(Cl)cc2Cl)nc1Nc1ccc(Cl)c(Cl)c1`, the growth with RPMI-8226 leukemia was 86.7%; in the test with OVCAR-8 ovarian, 91.9%; in the test with OVCAR-5 ovarian, 103%; with OVCAR-4 ovarian it was 93.9%; with SK-OV-3 ovarian it was 97.9%; in the test on IGROV1 ovarian, 82.8%. The growth was 99.6% with OVCAR-3 ovarian, 90.8% in the test on HS 578T breast, 95.9% with NCI/ADR-RES ovarian and 68% in the test on T-47D breast.
On to `CC1CCCN(CCCCCOc2ccc3oc4ccc(Cl)cc4c(=O)c3c2)C1` (stereo not given), for which the growth in the test with RPMI-8226 leukemia was 61.8%; in the test with OVCAR-8 ovarian it was 75%; in the test on OVCAR-5 ovarian, 70.4%; with OVCAR-4 ovarian, 63.2%; with SK-OV-3 ovarian, 91.9%; with IGROV1 ovarian it was 68.7%. Also, the growth was 76.6% with OVCAR-3 ovarian, 84.7% in the test with HS 578T breast, 73% with NCI/ADR-RES ovarian and 64.8% in the test on T-47D breast.
Consider `C=C(C)[C@@H]1CC[C@]2(C(=O)O)CC[C@]3(C)[C@H](CC[C@@H]4[C@@]5(C)C[C@@H](CC#Cc6ccc(Cl)cc6)C(=O)C(C)(C)[C@@H]5CC[C@]43C)[C@@H]12`, for which the growth in the test with RPMI-8226 leukemia is 22.5%; in the test with OVCAR-8 ovarian it was 48.1%; in the test with OVCAR-5 ovarian, 70.9%; in the test with OVCAR-4 ovarian, 29.1%; in the test on SK-OV-3 ovarian it was 61.5%; with IGROV1 ovarian, 70.1%. The growth in the test with OVCAR-3 ovarian was 46.6%; in the test on HS 578T breast, 55.3%; in the test on NCI/ADR-RES ovarian, 71.7%; in the test with T-47D breast, 39.4%.
On to `COc1ccc(Nc2nc(SCC(C)C)nc(-c3ccc(F)cc3)c2C#N)cc1`, for which the growth with RPMI-8226 leukemia was 88%; in the test on OVCAR-8 ovarian, 89.4%; with OVCAR-5 ovarian, 94.3%; in the test on OVCAR-4 ovarian, 80.9%; with SK-OV-3 ovarian it was 73.4%; with IGROV1 ovarian, 71.4%. The growth was 21% in the test with OVCAR-3 ovarian, 79.1% in the test with HS 578T breast, 40.3% in the test on NCI/ADR-RES ovarian and 65% with T-47D breast.
In the case of `CCCCC(=O)Nc1c(C(=O)Nc2ccccc2)sc2nc3c(cc12)C(OC(=O)CCCC)CCC3` (stereo not given), the growth is 48.9% in the test on RPMI-8226 leukemia; 84.7% with OVCAR-8 ovarian; 111% in the test with OVCAR-5 ovarian; 36.7% in the test on OVCAR-4 ovarian; 108% with SK-OV-3 ovarian; 99.8% in the test with IGROV1 ovarian. In addition, the growth is 102% with OVCAR-3 ovarian, 89.5% with HS 578T breast, 79.3% with NCI/ADR-RES ovarian and 79% in the test with T-47D breast.
As for `S=c1ssnc1-c1cc2ccccc2o1`, the growth in the test with RPMI-8226 leukemia is 21.4%; in the test on OVCAR-8 ovarian it was 86%; in the test with OVCAR-5 ovarian it was 105%; with OVCAR-4 ovarian it was 83.2%; in the test on SK-OV-3 ovarian, 85.7%; with IGROV1 ovarian, -54% (active). The growth with OVCAR-3 ovarian is 80.4%; with HS 578T breast, 61.9%; in the test with NCI/ADR-RES ovarian it was 78%; with T-47D breast, 64.5%.
On to `CS(=O)(=O)O[C@@H]1C(=O)N(c2cc3c4ccccc4ccc3c3ccccc23)[C@H]1c1ccc(F)cn1`, for which the growth with RPMI-8226 leukemia was 19.8%; in the test on OVCAR-8 ovarian, 27.4%; in the test with OVCAR-5 ovarian, 58.3%; in the test with OVCAR-4 ovarian it was 66.5%; in the test with SK-OV-3 ovarian, 41.7%; in the test on IGROV1 ovarian, 51.7%. Besides, the growth in the test on OVCAR-3 ovarian was -12.7% (active); with HS 578T breast, 7.01% (active); in the test with NCI/ADR-RES ovarian, 20.2%; in the test on T-47D breast, 32.5%.
Take `COc1cc(/C=C/CO)cc(OC)c1O[C@@H]1O[C@H](CO)[C@@H](O)[C@H](O)[C@H]1O`: the growth is 99.3% in the test on RPMI-8226 leukemia; 98.8% in the test with OVCAR-8 ovarian; 92.4% in the test on OVCAR-5 ovarian; 100% in the test on OVCAR-4 ovarian; 100% in the test with SK-OV-3 ovarian; 104% with IGROV1 ovarian. For the same molecule, the growth is 108% in the test on OVCAR-3 ovarian, 96.4% with HS 578T breast, 106% in the test with NCI/ADR-RES ovarian and 93.1% in the test with T-47D breast.
